Test results: PubChem BioAssay (NCI)
About 79,000 compounds went through this panel and 15% of them were active in at least one assay; those are over-represented in the sample as a whole. A number with no mark means an inactive call. The source made the active and inactive calls. No stated cut-off is given here; in the data, active means growth inhibition above about 70%; inactive means the rest.

Columns and labels:
[1] = NCI Yeast Anticancer Drug Screen. Data for the rad50 strain (AID 155);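 further: 0% = growth of vehicle-only cultures of the same strain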; conditions: S. cerevisiae rad50 strain growth inhibition; at 50.0 µM; stronger effect = higher value
Procedure, shortened: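 Yeast carrying a defined DNA repair defect were exposed to test compounds, and growth was compared with vehicle-treated controls to give percent inhibition.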

[2] = NCI Yeast Anticancer Drug Screen. Data for the mec2-1 strain (AID 157); conditions: S. cerevisiae mec2-1 strain, at 50.0 µM, stronger effect = higher value
Procedure, shortened: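 Cells of the genetically defined mec2-1 yeast strain are incubated with test compound. Inhibition of growth is calculated against vehicle-treated controls.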

[3] = NCI Yeast Anticancer Drug Screen. Data for the sgs1 mgt1 strain (AID 161);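 further: 0% = growth of cultures given vehicle only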; conditions: S. cerevisiae sgs1 mgt1 strain, at 50.0 µM, stronger effect = higher value
Procedure, shortened: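 Read-out: growth inhibition vs vehicle controls. Cells: mutant yeast strain deficient in DNA damage repair.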

[4] = NCI Yeast Anticancer Drug Screen. Data for the cln2 rad14 strain (AID 165);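 further: 0% = growth equal to vehicle treated cultures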; conditions: S. cerevisiae cln2 rad14 strain, at 50.0 µM, stronger effect = higher value
Procedure, shortened: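 The screen exposed genetically defined yeast (cln2 rad14) to test compounds and scored growth inhibition relative to vehicle-treated controls.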

[5] = NCI Yeast Anticancer Drug Screen. Data for the bub3 strain (AID 167); conditions: S. cerevisiae bub3 mutant strain, at 50.0 µM, stronger effect = higher value
Procedure, shortened: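 Compounds were applied to a genetically altered yeast strain carrying a cell-cycle control defect. Growth inhibition was scored against vehicle-treated controls.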

[6] = NCI Yeast Anticancer Drug Screen. Data for the mlh1 rad18 strain (AID 175); conditions: S. cerevisiae mlh1 rad18 strain growth inhibition; at 50.0 µM; stronger effect = higher value
Procedure, shortened: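 Compound-treated yeast growth, normalised to vehicle controls. Strain bears defined DNA repair mutations.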

Row | SMILES | growth inhibition [1] | growth inhibition [2] | growth inhibition [3] | growth inhibition [4] | growth inhibition [5] | growth inhibition [6]
1 | O=C(O)CCc1ccc2c(c1)CC1(Cc3ccccc3C1)C2 | 26.1% | 41.8% | 61.2% | 52.6% | 48.1% | 64%
2 | COc1ccc(-c2cc3cc(OC)c(OC)cc3c[n+]2C)cc1OC | 28.3% | 5.4% | 5.6% | 16.1% | -2.3% | -0.55%
3 | CCSC(SCC)C(Nc1ccc([N+](=O)[O-])cc1[N+](=O)[O-])C(OC(C)=O)C(OC(C)=O)C(COC(C)=O)OC(C)=O (configuration not stated) | 30.9% | 9.65% | 10.2% | 14.8% | -2.9% | 12.8%
4 | CN(C)c1ccc(C=Nc2cc(S(=O)(=O)O)cc3cc(S(=O)(=O)O)cc(O)c23)cc1 | -22.9% | -9.7% | -14.7% | 31.6% | 12.4% | 8.85%
5 | N#C/C=C\c1ccc(Cl)cc1 | 2.6% | -4.5% | -30.4% | -10.8% | -11.8% | -3.05%
6 | Cc1ccccc1S(=O)(=O)NSc1ccccc1[N+](=O)[O-] | 28.2% | -5.25% | 33% | 1.85% | -12.8% | 25.7%
7 | CCOC(C)C1C2CCCCC21 (configuration not stated) | 2.1% | 0.75% | 6.2% | -54% | 4.85% | 8.75%
8 | CSc1n[nH]c(N)c1C(=O)Nc1ccc(C)cc1 | 19.9% | 10.8% | 39.5% | 22.4% | 49.2% | 10.6%
9 | CC12CCC(=O)[C@@]1(C)CCCC2O (some centres not stated) | -34.2% | -34.4% | -12.8% | -34.6% | -26.8% | -32.2%
10 | COC(=O)/C(C#N)=C(\C)CC(C)C | 13.2% | -17.4% | -20.1% | -3.65% | -24.4% | -9%
11 | O=C(CCC(=O)Nc1cc(Cl)ccc1Cl)CC(=O)c1ccc(Cl)cc1 | 14.1% | 24.9% | 10.4% | 11% | -1.65% | -6.75%
12 | C=C(C)C(=O)OCCOCCOCCOC(=O)C(=C)C | 8.4% | -19.2% | -9.75% | 3% | -7.7% | 4.5%
13 | CC(=O)OC(C[N+]1(C)CCCCCC1)C[N+]1(C)CCCCCC1 | -34.6% | -4.8% | -17.8% | -27.6% | 7.95% | -11.2%
14 | CCN(CC)c1ccc2cc(C(=O)Nc3nc(C45CC6CC(CC(C6)C4)C5)cs3)c(=O)oc2c1 | -17.4% | -25.9% | -16.9% | -17.6% | -13.9% | -16.1%
15 | O=Nc1c(O)c(S(=O)(=O)O)cc2cc(S(=O)(=O)O)ccc12 | 24.9% | -1.8% | 51.1% | 17.9% | 37.6% | 11.2%
16 | CCOC(=O)/C=C\[C@H]1OC(C)(C)O[C@H]1[C@H](O)[C@H]1COC(C)(C)O1 | -22.3% | -14.1% | -15.4% | 38% | -11.8% | -9.6%
17 | NNC(=O)CCSCCC(=O)NN | 7.85% | -17.2% | 3.4% | -28.9% | -5.95% | -0.75%
18 | CCN(CC)C(=O)CC1(O)CCCCC1 | -9.7% | -11.2% | -3.15% | -9.65% | 2.3% | 4.2%
19 | CCCCCCCC(CCCCCCC)(C(=O)OCC)C(=O)OCC | 7.1% | -1.65% | 9.1% | -37.5% | 0.25% | 0.9%

Row | SMILES | growth inhibition [1] | growth inhibition [2] | growth inhibition [3] | growth inhibition [4] | growth inhibition [5] | growth inhibition [6]
20 | CC(=O)c1ccc2ccc3ccccc3c2c1 | 15.2% | -0.6% | 18.6% | -31.1% | 1.15% | 11.8%
21 | O=C(N/N=C/c1cccnc1)C(O)C(O)C(O)C(O)CO (configuration not stated) | -4.15% | 8.9% | 6.75% | 7.6% | -12.6% | 11.9%
22 | Cc1ccc(NC(=O)C(=O)C(C#N)c2nc(-c3ccc(-c4ccccc4)cc3)cs2)c(C)c1 (configuration not stated) | 8% | -2.75% | 19.4% | 28.4% | 4.75% | -10.1%
23 | CCC(=O)Oc1cccc(C)c1 | 13.8% | -8.4% | 2.05% | -10.6% | 4.2% | -15.4%
24 | COCCOCOCCCC#C[Si](C)(C)C | 8.3% | 25.9% | 13.9% | -1.2% | -4% | -19.4%
25 | Cc1ccc2c(c1)-c1cc(C)ccc1C2 | 29.1% | 19.9% | 16.4% | 15% | 29.4% | -1.35%
26 | CC1CCOC(c2ccccc2Cl)O1 (configuration not stated) | -25% | 14.1% | -4.55% | -12.1% | -9.3% | 5%
27 | COc1ccc2nc3c([N+](=O)[O-])ccc(NCCCN(C)C)c3c(NCCCN(C)C)c2c1 | -5.15% | 9.3% | 11.7% | 38.3% | -28.4% | -1.6%
28 | CCN(CC)N=Nc1ccc(S(N)(=O)=O)cc1 | 8.25% | 12.6% | 16.1% | 38% | -5.1% | 14.6%
29 | CC(C)CNC(=S)N/N=C/c1ccc(C(C)C)cc1 | -19.6% | -13.4% | -8.4% | -46.2% | -13.1% | -28.1%
30 | O=C(c1ccccc1)C(c1ccccc1)S(=O)(=O)N1CCOCC1 (configuration not stated) | 1.3% | 13.3% | 2.85% | -13.1% | -11.6% | -7.65%
31 | O=S1(=O)C(Cl)c2ccccc2-c2ccccc2C1Cl (configuration not stated) | -1.35% | -6.65% | -10.4% | 8.3% | 5% | -9.65%
32 | CC(=O)OC1C(O)C(C)OC(OC2C(C)OC(OC(=O)[C@@H]3CC[C@@H]4[C@H](C3)OC3(C[C@@H](OC(=O)/C=C/c5ccccc5)[C@@H](C)CO3)[C@@]43CO3)C(O)C2OC(C)=O)C1O (some centres not stated) | 91% (active) | 93.4% (active) | 92.2% (active) | 90.1% (active) | 91.1% (active) | 91.8% (active)
33 | Clc1ncc(-c2ccccc2)nc1Cl | 49.5% | 11.4% | 0.6% | 1.25% | 1.75% | 14.9%
34 | [O-]c1c(Cl)c(Cl)c(O[P+](c2ccccc2)(c2ccccc2)c2ccccc2)c(Cl)c1Cl | 99.2% (active) | 99.4% (active) | 99.5% (active) | 97.9% (active) | 99% (active) | 99.2% (active)
35 | CC1=CCCC(C)(C)C1/C=C\C(C)=N\Nc1ccc([N+](=O)[O-])cc1[N+](=O)[O-] (configuration not stated) | 0.55% | -3.3% | -12.3% | -33.9% | -0.15% | 6.3%
36 | CCCCNc1ccc(Cl)cc1 | 0.75% | -5.4% | -16.7% | -27.9% | -15.5% | -15.6%
37 | Cc1cc(C)c2c(SCc3ccc(Cl)cc3Cl)nc(N)nc2n1 | 31.8% | 12.3% | 45.9% | -27.9% | 7.1% | 44.8%
